Measurements: PubChem BioAssay AID686940 (The Scripps Research Institute Molecular Screening Center, 2013)
In all, about 370,000 compounds went through this assay and about 2,600 (0.7%) were called active. The sample as a whole holds a higher share of actives than the screen did. Values without a mark were called inactive.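 How the source made its calls: active means inhibition above a per-plate cutoff, mean inhibition of test wells between control levels plus 3 SD (cut at about 38% in these data); inactive means the rest.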

The compounds below were run against COUP transcription factor 2 (Homo sapiens) (UniProt P24468) (assay: NR2F2 transcriptional activity inhibitors, primary screen, cell-based, luciferase reporter, HEK293T, luminescence (AID 686940;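 further: cells cotransfected with COUP-TFII expression vector driving the NGFI-A reporter; 0% = median of COUP-TF2 test wells and 100% = reporter-only cells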)). Conditions: HEK293T NGFI-A luciferase reporter, at 8.6 µM, hits give high values.
Chain of COUP transcription factor 2 (Homo sapiens) (P24468 whole entry, looked up): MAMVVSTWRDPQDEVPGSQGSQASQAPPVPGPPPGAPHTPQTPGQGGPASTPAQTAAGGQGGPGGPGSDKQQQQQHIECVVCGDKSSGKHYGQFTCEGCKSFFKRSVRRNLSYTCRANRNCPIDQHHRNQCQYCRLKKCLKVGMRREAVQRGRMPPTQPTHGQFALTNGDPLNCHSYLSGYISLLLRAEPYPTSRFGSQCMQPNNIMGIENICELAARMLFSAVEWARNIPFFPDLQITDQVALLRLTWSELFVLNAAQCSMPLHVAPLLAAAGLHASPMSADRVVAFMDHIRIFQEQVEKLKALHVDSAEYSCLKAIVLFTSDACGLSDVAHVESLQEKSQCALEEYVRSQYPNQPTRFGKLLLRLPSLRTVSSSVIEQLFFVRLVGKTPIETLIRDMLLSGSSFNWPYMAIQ

Structure (SMILES) | inhibition
COc1ccc(CC(=O)Nc2nc(-c3ccc(F)c(F)c3)cs2)cc1OC | 64.1% (active)
C#CCNC(=O)C[C@H]1C[C@@]2(C(=O)OC)C(=C[C@H](C(C)C)O[C@@H]2C2CC2)N(Cc2ccco2)C1=O | -5.51%
O=C1CC[C@@H](COc2ccc3[nH]cc(-c4ccccc4)c3c2-c2ccccc2)N1 | -9.36%
O=C(CC(O)(C(F)(F)F)C(F)(F)F)Nc1ccc(Cl)c(Cl)c1 | 74.9% (active)
Cc1ccc(CN2CCCCC(NC(=O)C3CCCCC3)C2=O)cc1 (configuration not stated) | 2.64%
CC(C)CSc1nnc(-c2cccnc2)n1Cc1ccccc1 | 9.79%
C=CCN(Cc1ccc2c(c1)OCO2)C(C#CC1CC1)C(C)(C)C (configuration not stated) | 9.73%
CC[n+]1cc(C)ccc1/C=C/c1ccc(N(C)C)cc1 | 74.1% (active)
Cc1ccc(C(=O)N(Cc2ccccn2)CC2CCCO2)cc1 (configuration not stated) | -9.77%
C#CCCN([C@H](C(=O)OC)C(C)C)S(=O)(=O)c1ccc(F)cc1Br | 17.9%
CCCC1CCC2(CCCN2CCOC(=O)NCc2ccccc2)CC1 (configuration not stated) | -2.03%
C[C@@H](NC(=O)c1ccccc1OCC(=O)Nc1ccc(I)cc1)C(=O)N(C)Cc1ccccc1 | 3.89%
Cc1ccc(-n2nc3c(=O)n(C(C)C(=O)NCc4ccc5c(c4)OCO5)nc(C)c3c2C)cc1 (configuration not stated) | 48.1% (active)
CCCCCCCCn1c2c(c(=N)c3c1CCC3)CCCC2 | 84.5% (active)
C=CCN1C(=O)[C@H](CC(=O)N2CCN(C(=O)OCC)CC2)[C@@]2(C(=O)OCC)CCCC=C12 | -10.2%
CC(C)(CNC(=O)c1ccc(Cl)c(S(=O)(=O)N2CCc3ccccc3C2)c1)N1CCOCC1 | 65% (active)
COc1ccc(Cn2cc(COC(=O)N(C)Cc3ccccc3)nn2)cc1 | 3.65%
COc1ccc(-n2c(C)cc(C(=O)CSc3nnc(-c4cccs4)o3)c2C)cc1 | 54.9% (active)
C/C(CCc1ccccc1)=N\NC(=O)c1ccc(CN2CCOCC2)cc1 | -14.4%
Oc1ccc(/C=C/c2c(F)cccc2F)c2cccnc12 | 14.9%
CCOC(=O)[C@]12CCCCC/C=C\1N(Cc1ccc(OC)cc1)C(=O)[C@H]2CC(=O)N1CCOCC1 | 13.5%
Cc1ccc(NC(=O)Cn2cnc3c(OCc4ccccc4)ncnc32)cc1C | 2.95%
CCc1ccc(-c2nn(-c3ccccc3)cc2CSC(=N)N)cc1 | -5%
OC[C@@H]1CN(Cc2ccncc2)C[C@H](n2cnc3c(N4CCN(c5ccccc5)CC4)ncnc32)O1 | 65.7% (active)
C=CCn1c(SCC(N)=O)nnc1-c1ccccc1OC | 9.3%

Structure (SMILES) | inhibition
C[C@H](C(=O)N(C)c1ccccc1)[C@@H](O)c1ccc2ccccc2c1 | 10.2%
CC(=O)Nc1cccc(NC(=O)c2ccc3c(c2)CCN3S(C)(=O)=O)c1 | -21%
O=S1(=O)c2ccc(Br)cc2OC[C@@H](Cc2ccccc2)N1Cc1cn(Cc2ccco2)nn1 | 8.82%
O=C(CSc1nnc(COc2ccccc2)n1-c1ccc(Cl)cc1)Nc1ccc2c(c1)OCO2 | 7.15%
CC(=O)Nc1ccc(-c2csc(NC(=O)Nc3ccccc3)n2)cc1 | 60.9% (active)
O=C(CCl)NC1CCCCN(Cc2cccc(C(F)(F)F)c2)C1=O (configuration not stated) | 4.87%
O=C(CCS(=O)(=O)c1ccccc1)Nc1ccc(Cl)c(Cl)c1 | -30.7%
Cc1nn(C(C)C(=O)N2CCOCC2)c(=O)c2nn(-c3ccccc3)c(C)c12 (configuration not stated) | 6.72%
CCOC(=O)C1(Cc2cccc(OC)c2)CCN(Cc2csc(C(C)=O)c2)CC1 | -6.31%
CC(=O)O[C@@]1(C(C)=O)CCC2[C@H]3C=C(C)C4=CC(=O)CC[C@@]4(C)C3CC[C@]21C (some centres not stated) | 3.66%
Cc1ccc(NC(=O)c2cc(C)nn2-c2ccccc2)c(C)c1 | -0.68%
Cc1nc(CNS(=O)(=O)c2ccc(Oc3ccccc3)cc2)cs1 | 50.2% (active)
COc1cc(F)ccc1-c1cc(C(=O)NCC2CCCCC2)[nH]n1 | -27.9%
CCOC(=O)c1cc(C(=O)Nc2ccc(S(=O)(=O)Nc3ccc(OC)cc3)cc2)nn1C | 8.95%
O=C(NC1CCC1)c1ccc(C#Cc2cccc(F)c2)c[n+]1[O-] | 0.7%
O=C(c1c(F)cccc1Cl)N1CCN(S(=O)(=O)c2ccc3c(c2)OCCCO3)CC1 | 18%
CC(C)N1CCCCC(NC(=O)c2ccc3ccccc3c2)C1=O (configuration not stated) | -8.52%
Cn1ccc(=NC=C(C#N)C#N)c2ccccc21 | -6.63%
O=C(c1c[nH]c2ccccc12)N1CCC(Oc2cccnc2)CC1 | -3.41%
COc1ccc(-c2nn(C)c(=O)c3ccccc23)cc1NC(=O)COc1ccccc1 | -20.3%
O=C1CC[C@@]23CCCN2C(=O)CCC[C@H]3[C@H]1Cc1ccccc1 | -3.33%
Cc1nc(C(=O)NCc2ccccc2)sc1C1(C)CC(c2cccnc2)=NO1 (configuration not stated) | 37.6% (active)
CCOC(=O)N1CCN(C(=O)C2CCN(Cc3ccc(OC)cc3OC)CC2)CC1 | 5.07%
CCOc1ccc(NS(=O)(=O)c2ccc(Cl)c(C(=O)N(C)Cc3cccnc3)c2)cc1 | -10.5%
CCC(CO)Nc1cccc2c1S(=O)(=O)N(Cc1cn(Cc3ccccc3C(F)(F)F)nn1)Cc1ccccc1O2 (configuration not stated) | -2%

Structure (SMILES) | inhibition
Cc1sc2nc(SCC(=O)c3ccc(O)c(O)c3)n(Cc3ccco3)c(=O)c2c1C | 7.6%
CCOC(=O)C1=C(C)NC2=C(C(=O)CC(C)(C)C2)C1c1ccc2c(c1)OCO2 (configuration not stated) | 13.2%
O=C(OC12CCCN(C1)/C(=C/c1ccccc1)C2)c1ccco1 (configuration not stated) | -14.4%
OC[C@@H]1CN(C2CCCC2)C[C@H](n2cnc3c(NC4CCC4)ncnc32)O1 | -25.3%
Cc1cc(C(=O)NNC(=O)CCC2CCCCC2)c(C)o1 | 3.17%
COC(=O)C1CN(Cc2ccc(F)cc2)CCS(=O)(=O)N1Cc1ccc(Cl)cc1 (configuration not stated) | 7.77%
O=C1CCC2(CCC(c3ccc(Cl)cc3)CC2)N1CCO (configuration not stated) | 20.9%
Cc1ccc(C)c(NC(=O)CCS(=O)(=O)c2ccccc2)c1 | -5.81%
CCOc1ccc(Oc2c(Cl)cnn(-c3ccc(C)cc3)c2=O)cc1 | 7.75%
CCOC(=O)N1CCN(C(=O)C[C@@H]2C(=O)N(CCc3ccc(Cl)cc3)C3=CCCC[C@]32C(=O)OCC)CC1 | 45.6% (active)
COc1ccc(CC(N)c2csc(NC(=O)Nc3ccc(C(C)C)cc3)n2)cc1 (configuration not stated) | 15.8%
COC(=O)C1CN(CC(C)C)CCS(=O)(=O)N1Cc1ccc(C)cc1 (configuration not stated) | 0.94%
Cn1c(CN2CCOCC2)nc2cc(NC(=O)c3ccc(Cl)cc3)ccc21 | 49.9% (active)
Cc1ccc(NC(=O)Nc2cc(C)nn2-c2ccccc2)cc1 | -17.6%
Cc1ccc(N2CC(C(=O)Nc3ccc(S(=O)(=O)N4CCCC4)cc3)CC2=O)cc1C (configuration not stated) | -1.2%
CC(=O)Nc1c(-c2ccc(C)cc2)nc2ccc(Cl)cn12 | -17.9%
CCC(=O)c1c(CC)c2n3c1=CC[C@H]3CC(Br)C=2 (some centres not stated) | 6.74%
OC[C@@H]1CN(Cc2cccs2)C[C@H](n2cnc3c(Nc4ccccc4)ncnc32)O1 | 10.6%
CC(C)Nc1nc(NCCOc2ccccc2Cl)c2sccc2n1 | 19.2%
COc1ccc(CNC(=O)COc2cccnc2[N+](=O)[O-])cc1 | 0.02%
CCCCCc1c(-c2ccc(OC)c(OC)c2)ncn1CCc1ccccc1OC | 57% (active)
Cc1ccsc1C(=O)OCC(=O)c1cc(C)n(CC2CCCO2)c1C (configuration not stated) | 87.1% (active)
COc1ccccc1CNC(=O)CCn1c(=O)sc2ccccc21 | 4.05%
COc1ccc(C(=O)Nc2ccccc2C(=O)N/N=C/c2ccc(O)c(OC)c2)cc1 | 77.1% (active)
O=[N+]([O-])c1ccc(N2CCN(c3ccc(F)cc3)CC2)cn1 | -9.2%

Structure (SMILES) | inhibition
CN(CCO)c1cccc2c1S(=O)(=O)N(Cc1cn(Cc3ccc(C(F)(F)F)cc3)nn1)Cc1ccccc1O2 | -35.7%
Fc1ccc(COc2cccc(-c3n[nH]c(=S)o3)c2)cc1 | -3.8%
COCc1ccc(C(=O)NC2CC(C)(C)Cc3c2cnn3-c2ccc(C)cc2)o1 (configuration not stated) | -7.12%
CC(CCN1CCC(C(O)(c2ccccc2)c2ccccc2)CC1)Oc1ccc([N+](=O)[O-])cc1Cl (configuration not stated) | 10.1%
CCOc1ccc(N(CC(=O)Nc2c(C)n(C)n(-c3ccccc3)c2=O)S(=O)(=O)c2ccc(Cl)s2)cc1 | -10%
Cc1cc(NS(=O)(=O)c2ccc(NC(=O)CSc3nnc(-c4ccc(C(C)(C)C)cc4)n3Cc3ccco3)cc2)nc(C)n1 | 1.48%
COc1ccc(CN2CCOC2=O)cc1OC | 12.6%
CCOC(=O)c1cccc(NC(=O)CN(C)S(=O)(=O)c2ccc(-c3cocn3)s2)c1 | -17.4%
CCCCOCCCNC(=O)C[C@H]1C[C@@]2(C(=O)OC)C(=C[C@H](COCc3ccccc3)O[C@@H]2C)N(Cc2cccc3ccccc23)C1=O | 14.6%
COC[C@@H]1CCCN1c1ccc2c(c1)O[C@H](C)CCN(C1CC1)S2(=O)=O | -10.8%
CN(c1ccc(C(=O)N2CCc3ccccc3C2)cc1)S(C)(=O)=O | -7.57%
COc1cccc(CSc2nnc(-c3cccnc3)n2Cc2ccccc2)c1 | 14.1%
COc1ccc(NS(=O)(=O)c2ccc(NC(=O)c3ccc(N(C)S(C)(=O)=O)cc3)cc2)cc1 | 60.6% (active)
C=CCN1C(C(=O)OC)CN(Cc2cn(Cc3ccccc3)nn2)CCS1(=O)=O (configuration not stated) | -8.52%
C#Cc1ccc(NC(=O)C2(C)CCN2C(=O)Cc2ccc(-c3ccccc3)cc2)cc1 (configuration not stated) | 66.9% (active)
NS(=O)(=O)c1ccc(CCNc2nc(C(F)(F)F)nc3ccccc23)cc1 | 46.6% (active)
O=C(COc1ccccc1)Nc1ccc(N2CCN(C(=O)c3cccs3)CC2)cc1 | -0.29%
COc1ccc(C#CCNCc2ccc(OC)cc2OC)cc1 | -3.51%
O=C(CCC(=O)N1CCN(S(=O)(=O)c2ccc(Cl)cc2)CC1)NCc1cccc(C(F)(F)F)c1 | 53% (active)
COc1ccc(S[C@]2(C(=O)N(C)C)CC(=O)N(c3ccc(OC)cc3)[C@@H]2c2ccc(OC)cc2)cc1 | -1.97%
O=C(c1ccncc1)N1CC[C@H]2[C@H](CCCN2Cc2ccc(F)cc2)C1 | -20.6%
COc1ccc(S(=O)(=O)N2CCCC(C(=O)N3CCN(C)CC3)C2)cc1C (configuration not stated) | -0.76%
